Screens deposited in PubChem by ICCB-Longwood Screening Facility, Harvard Medical School.
The entries come from a sample that favours hits as a whole.
Sa growth 42C: blocks Staphylococcus aureus growth; S. aureus RN4220 growth, OD600, 20 h, 42 °C; active compounds read low; relative growth, % (test concentration not listed); 170,000 tested, 0.53% active; AID 720641;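 active = relative growth at most 50% at the other temperature and 20+ points below 30 °C, or under 10% at both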
S aureus helic: blocks Staphylococcus aureus DNA helicase; inhibition, % (concentration not given with the values); 120,000 tested, 0.05% active; purified S. aureus helicase, fluorescence unwinding assay; AID 485395; in the data active = inhibition above about 25%, passing the limit was not always enough
A number is an active result; – = inactive; · = no result shown.

SMILES	Sa growth 42C	S aureus helic
COC(=O)c1ccc2c(=O)[nH]c(COC(=O)c3ccc4c(c3)OCO4)nc2c1	–	–
CSc1nnc(CCCO)n1-c1ccc(Cl)cc1Cl	–	·
CO[C@H](C(=O)[C@@H](O)[C@@H](C)O)[C@@H]1Cc2cc3cc(O[C@H]4C[C@@H](O[C@H]5C[C@@H](O)[C@H](O)[C@@H](C)O5)[C@@H](O)[C@@H](C)O4)c(C)c(O)c3c(O)c2C(=O)[C@H]1O[C@H]1C[C@@H](O[C@H]2C[C@@H](O[C@H]3C[C@](C)(O)[C@H](O)[C@@H](C)O3)[C@H](O)[C@@H](C)O2)[C@H](O)[C@@H](C)O1	-0.2	·
O=C(NCCCN1CCCC1)c1ccc(CS(=O)c2ccccc2)o1 (stereo unspecified)	–	–
Cc1ccc(-c2csc(C3=C(O)CN(CCCn4ccnc4)C3=N)n2)cc1	–	–
CCN(CC)C(=O)c1cc(-c2ccccc2O)on1	–	–
Nc1ccn([C@@H]2O[C@H](CO)[C@@H](O)C2(F)F)c(=O)n1	0.3	·
COc1cccc(CSc2nnc(Cc3cccs3)n2C2CCCCC2)c1	5.8	–
CC(C)S(=O)(=O)c1oc(-c2ccc(F)cc2)nc1S(=O)(=O)c1ccccc1	1.3	·
O=C1C(Sc2ncn[nH]2)=C/C(=N/S(=O)(=O)c2ccc(F)cc2)c2ccccc21	1.1	–
CC1Cc2ccccc2N1CC(=O)NCCCc1ccccc1 (stereo unspecified)	–	–
Nc1ncnc2c1ncn2CCNCc1ccc2c(c1)OCO2	–	–
Cc1cc(O)c(Cc2cc(Cl)c3cccnc3c2O)c(=O)o1	4.0	–
COc1ccc(NC(=O)c2nc(S(C)(=O)=O)ncc2Cl)cc1Cl	–	–
CCc1c(O)nc(SC(C)C(=O)Nc2ccc(S(N)(=O)=O)cc2)n(-c2ccccc2)c1=O (stereo unspecified)	–	–
CS(=O)(=O)c1ccc(-c2csc(-c3cccs3)n2)cc1	–	–
Cc1ccc2c(CC(=O)OCc3cc(Cl)cc4c3OCOC4)coc2c1	–	–
O=C(O)/C=C/c1ccc(OCc2cn3ccccc3n2)cc1	–	–
CC1(C)CC(=O)C(c2nc3ccc(C(=O)c4ccccc4)cc3[nH]2)=C(O)C1	–	–
Oc1ccccc1-c1cc(C(F)(F)C(F)F)no1	1.5	–
N#CCC(=O)N1CCN(c2ccccc2)CC1	–	–
c1ccc2sc(COCc3cn4ccccc4n3)nc2c1	·	–
CCS(=O)(=O)c1oc(-c2ccc(F)cc2)nc1S(=O)(=O)c1ccc(Br)cc1	–	·
O=C(c1ccco1)N(c1ccccn1)C1CCCCC1	–	–
O=C(CCN1CCOCC1)c1ccc(O)cc1	–	·
SMILES	Sa growth 42C	S aureus helic
O=c1ccc(-c2ccc(Cl)cc2)n[nH]1	–	–
Cc1oc2c(c1C(=O)NC1CCCC1)C(=O)c1ccccc1C2=O	3.9	–
O=S(=O)(c1ccc(-c2ccno2)s1)N1CCCC1	–	–
Clc1ccc(CSc2nnc(Cc3cccs3)n2C2CC2)cc1Cl	–	–
O=C1N=c2ccccc2=C1N=Nc1c(O)[nH]c2ccccc12	–	–
COc1cccc(NS(=O)(=O)c2cc(OC)ccc2OC)c1	–	–
O=C(NC(C(=O)O)C12CC3CC(CC(C3)C1)C2)C1CCCCC1 (stereo unspecified)	–	–
Cc1ccc(/C(C#N)=C\c2ccco2)cc1	42	–
CCOC(=O)c1sc(SC#N)c(-c2ccccc2)c1N	1.1	–
C[N+]1(CC(=O)OC2CCCCCCCCCCC2)CCCC1	19.9	–
CC(C)c1ccc(NC(=O)C(NC(=O)/C=C/c2ccc3c(c2)OCO3)c2ccccc2)cc1 (stereo unspecified)	–	–
O=C1c2ccccc2OCC1c1ccccc1 (stereo unspecified)	–	·
O=C(/C=C/c1cccs1)Nc1ccccc1-c1nc2ccccc2o1	·	–
Cc1cc(=O)[nH]c(SCC(=O)Nc2ccc(Br)cc2)c1C#N	7.7	–
CC(C)(C)c1ccc(OCCCn2ccnc2)cc1	2.3	–
COc1c(N2C[C@@H]3CCCN[C@@H]3C2)c(F)cc2c(=O)c(C(=O)O)cn(C3CC3)c12	-0.9	·
CC(O)CN=c1cc(-c2ccccc2)oc2ccc(Cl)cc12 (stereo unspecified)	–	–
c1ccc2c(NN=C3CCCCCC3)nncc2c1	–	–
Cc1cc(=O)n(C(C)C(=O)N2CCCc3ccccc32)c2c1c(C)nn2-c1ccccc1 (stereo unspecified)	–	·
Clc1cccc(Cl)c1OCCCn1ccnc1	–	–
Cc1ccc(CNC(=O)CCCn2nc(-n3cccc3)c3c(C)cc(C)nc32)cc1	–	–
Cc1cccc(Nc2nc3nonc3nc2Cl)c1	-0.4	–
O=C1NC2(Cc3ccccc3C2)Nc2ccccc21	–	–
O=C1C(Sc2ncn[nH]2)=C/C(=N/S(=O)(=O)c2cccs2)c2ccccc21	1.4	–
Cc1ccc(O)cc1	–	·
SMILES	Sa growth 42C	S aureus helic
OC(CNC1CCCCC1)CN1c2ccccc2Sc2ccccc21 (stereo unspecified)	–	–
O=C(O)CCCc1nc2ccccc2s1	–	–
CC(C)S(=O)(=O)c1oc(-c2cccs2)nc1S(=O)(=O)c1ccc(F)cc1	–	·
Cc1cccc(C(=O)Nc2nc3c(s2)CCCC3)c1	–	·
CS(=O)(=O)c1ncc(Cl)c(C(=O)N2CCN(C(c3ccccc3)c3ccccc3)CC2)n1	4.2	–
O=C1c2ccccc2S(=O)(=O)N1CC1CC1	–	·
CCOC(=O)c1cccc2c1-c1ccccc1/C2=N/O	44.3	–
C[N+](C)(CCOc1ccccc1)Cc1ccccc1 (tested in a mixture with another compound)	–	–
O=C(CN1C(=O)C2CC=CCC2C1=O)OCC(=O)c1c[nH]c2ccccc12 (stereo unspecified)	–	–
O=C(O)CC1(CC(=O)Nc2ccc(OC(F)(F)F)cc2)CCCC1	–	·
COc1ccc(C(=O)NCC(c2ccc3c(c2)OCO3)N2CCOCC2)cc1 (stereo unspecified)	–	·
COc1ccccc1C(C1=C(OC(C)=O)COC1=O)c1cc2c(cc1OC(C)=O)OCO2 (stereo unspecified)	–	–
CCn1cc(SCC(=O)Nc2cccc(OC)c2)c2ccccc21	–	–
O=c1c(N2CCN(S(=O)(=O)c3ccc(F)cc3)CC2)coc2ccccc12	–	·
CN(C)c1ccc(C(c2cc3c(cc2O)OCO3)N2CCCCC2)cc1 (stereo unspecified)	0.9	–
COC(=O)c1ccc2c(=O)[nH]c(COC(=O)CNC(=O)c3cccs3)nc2c1	–	32
Cc1nnc(SCC(=O)N(CC(C)C)C2CCS(=O)(=O)C2)s1 (stereo unspecified)	–	26.0
O=c1c2oc3ccccc3c2n(Cc2cccc(C(F)(F)F)c2)c(=O)n1Cc1ccc2c(c1)OCO2	–	·
Oc1oc(-c2ccccc2)nc1C1=Nc2ccccc2CC1	–	–
O=c1c2c(nc3c(-c4ccccc4)c[nH]n13)CCC2	0.1	–
CCOC(=O)C1=C(NC(C)C)C(=O)N(N(C)C)C1	–	–
CCSc1nnc(-c2cccs2)n1Cc1ccccc1	–	–
COc1cc(Cc2cc(OC)c(C)cc2OC)c(OC)cc1C	–	·
